{"source": "the supplement of paper PMC12636033", "note": "± gives the standard deviation of the averaged measurements. The full ranking holds about 33,000 sequences; the median of “E-score (rank enrichment, -0.5 to 0.5)” is about -0.0075, and the highest 2% start at about 0.23. The sample as a whole holds a higher share of the highest values than the screen did."}
{"tested_on": "WT Max(13-93) synthetic (M65Nle)", "assay": "PBM 8-mer E-score (E-score (rank enrichment, -0.5 to 0.5)); higher = stronger preferential binding", "description": "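Protein binding microarray (universal PBM chip covering all 10-mers in fixed probe flanks) with chemically synthesized human Max(13-93) bHLH-LZ analogs (not full-length Max) bearing noncanonical residues (hArg, Tha, Aib, Nle at 65) and aromatic Cys staples. Read-out per 8-mer (and its reverse complement): E-score (rank-based enrichment, -0.5 to 0.5) and Z-score of median probe intensity.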"}
{"sequence": "CGAGCTGC", "PBM 8-mer E-score": "-0.214 ± 0.048"}
{"sequence": "AACACGTG", "PBM 8-mer E-score": "0.4954 ± 0.001"}
{"sequence": "GTTGTTTA", "PBM 8-mer E-score": "0.212 ± 0.071"}
{"sequence": "CCTACACG", "PBM 8-mer E-score": "-0.0643 ± 0.072"}
{"sequence": "TGTAAGAA", "PBM 8-mer E-score": "0.12121 ± 1.4e-05"}
{"sequence": "GAGTCTTA", "PBM 8-mer E-score": "-0.0474 ± 0.024"}
{"sequence": "AGGTGATA", "PBM 8-mer E-score": "-0.0245 ± 0.055"}
{"sequence": "TTATAAAA", "PBM 8-mer E-score": "0.215 ± 0.03"}
{"sequence": "ATAACATC", "PBM 8-mer E-score": "0.187 ± 0.028"}
{"sequence": "ATCGTCTG", "PBM 8-mer E-score": "-0.0768 ± 0.04"}
{"sequence": "AGATTACC", "PBM 8-mer E-score": "-0.00321 ± 0.065"}
{"sequence": "CACGTAAA", "PBM 8-mer E-score": "0.13 ± 0.054"}
{"sequence": "AAAGACAC", "PBM 8-mer E-score": "0.279 ± 0.032"}
{"sequence": "AATCCTCT", "PBM 8-mer E-score": "0.079 ± 0.071"}
{"sequence": "ATGCATCA", "PBM 8-mer E-score": "0.254 ± 0.0073"}
{"sequence": "ACCATGCC", "PBM 8-mer E-score": "0.00171 ± 0.051"}
{"sequence": "ACGATATG", "PBM 8-mer E-score": "0.0765 ± 0.093"}
{"sequence": "AAATGTGG", "PBM 8-mer E-score": "0.245 ± 0.048"}
{"sequence": "ACGTTTTC", "PBM 8-mer E-score": "0.116 ± 0.034"}
{"sequence": "GTTGATTA", "PBM 8-mer E-score": "0.2352 ± 0.0022"}
{"sequence": "AAGTGACT", "PBM 8-mer E-score": "-0.00483 ± 0.05"}
{"sequence": "ATGGCGAA", "PBM 8-mer E-score": "0.104 ± 0.068"}
{"sequence": "GACATGTA", "PBM 8-mer E-score": "0.273 ± 0.035"}
{"sequence": "AAATATGT", "PBM 8-mer E-score": "0.124 ± 0.078"}
{"sequence": "GTATTTTA", "PBM 8-mer E-score": "0.0179 ± 0.13"}
{"sequence": "GCCCGAGC", "PBM 8-mer E-score": "0.035 ± 0.06"}
{"sequence": "CAAGCTCA", "PBM 8-mer E-score": "-0.35 ± 0.017"}
{"sequence": "ATCGTGAC", "PBM 8-mer E-score": "-0.123 ± 0.014"}
{"sequence": "AAATATTA", "PBM 8-mer E-score": "0.219 ± 0.04"}
{"sequence": "GTCGCATA", "PBM 8-mer E-score": "0.127 ± 0.004"}
{"sequence": "TCGTGACA", "PBM 8-mer E-score": "0.0356 ± 0.012"}
{"sequence": "TAGTGCAA", "PBM 8-mer E-score": "0.023 ± 0.006"}
{"sequence": "AGTGGAAA", "PBM 8-mer E-score": "0.164 ± 0.094"}
{"sequence": "ATATACAG", "PBM 8-mer E-score": "0.234 ± 0.0072"}
{"sequence": "CAGGTTCC", "PBM 8-mer E-score": "-0.228 ± 0.077"}
{"sequence": "ATAGAAAA", "PBM 8-mer E-score": "0.134 ± 0.016"}
{"sequence": "AACACATA", "PBM 8-mer E-score": "0.263 ± 0.084"}
{"sequence": "CCAAGCAC", "PBM 8-mer E-score": "0.139 ± 0.07"}
{"sequence": "CGTATACA", "PBM 8-mer E-score": "0.105 ± 0.07"}
{"sequence": "ATGTAATG", "PBM 8-mer E-score": "0.16 ± 0.079"}
{"sequence": "AACAATTC", "PBM 8-mer E-score": "0.146 ± 0.012"}
{"sequence": "AAATAAGT", "PBM 8-mer E-score": "0.126 ± 0.0013"}
{"sequence": "CGGGCTCA", "PBM 8-mer E-score": "-0.237 ± 0.039"}
{"sequence": "GCCCACCC", "PBM 8-mer E-score": "0.206 ± 0.017"}
{"sequence": "ACTCGGTA", "PBM 8-mer E-score": "-0.0471 ± 0.064"}
{"sequence": "GACCATCA", "PBM 8-mer E-score": "-0.057 ± 0.034"}
{"sequence": "ACAAACAC", "PBM 8-mer E-score": "0.268 ± 0.053"}
{"sequence": "ACGAAGTG", "PBM 8-mer E-score": "0.00194 ± 0.018"}
{"sequence": "CTATTACA", "PBM 8-mer E-score": "0.14 ± 0.048"}
{"sequence": "CCACGTTC", "PBM 8-mer E-score": "0.0954 ± 0.045"}
{"sequence": "AAAAATAT", "PBM 8-mer E-score": "0.256 ± 0.017"}
{"sequence": "AATTATCC", "PBM 8-mer E-score": "0.0573 ± 0.0067"}
{"sequence": "GCGTGTTA", "PBM 8-mer E-score": "0.242 ± 0.043"}
{"sequence": "GACCCCTA", "PBM 8-mer E-score": "-0.156 ± 0.13"}
{"sequence": "CTCAACAC", "PBM 8-mer E-score": "0.202 ± 0.084"}
{"sequence": "CCATGATA", "PBM 8-mer E-score": "0.0793 ± 0.032"}
{"sequence": "AAGATAAC", "PBM 8-mer E-score": "0.266 ± 0.045"}
{"sequence": "CTTACTAC", "PBM 8-mer E-score": "0.08987 ± 0.00056"}
{"sequence": "AAATATGA", "PBM 8-mer E-score": "0.261 ± 0.023"}
{"sequence": "CTTCACCC", "PBM 8-mer E-score": "0.151 ± 0.046"}
{"sequence": "AAGACTCT", "PBM 8-mer E-score": "0.0105 ± 0.12"}
{"sequence": "CAGTGTCG", "PBM 8-mer E-score": "-0.18 ± 0.018"}
{"sequence": "CGACTTAG", "PBM 8-mer E-score": "-0.0474 ± 0.049"}
{"sequence": "AATTATAA", "PBM 8-mer E-score": "0.214 ± 0.072"}
{"sequence": "AGCCCGTC", "PBM 8-mer E-score": "-0.151 ± 0.071"}
{"sequence": "CGCTGTCA", "PBM 8-mer E-score": "-0.225 ± 0.066"}
{"sequence": "AAAACATG", "PBM 8-mer E-score": "0.28 ± 0.024"}
{"sequence": "AGGCACAC", "PBM 8-mer E-score": "-0.00413 ± 0.014"}
{"sequence": "CGAATAAA", "PBM 8-mer E-score": "0.0742 ± 0.027"}
{"sequence": "GTCTAGGA", "PBM 8-mer E-score": "-0.0888 ± 0.0088"}
{"sequence": "ATAGGCTA", "PBM 8-mer E-score": "0.00221 ± 0.094"}
{"sequence": "ACGGCGGC", "PBM 8-mer E-score": "-0.238 ± 0.059"}
{"sequence": "CGTTCAGC", "PBM 8-mer E-score": "-0.266 ± 0.082"}
{"sequence": "GATTATTA", "PBM 8-mer E-score": "0.146 ± 0.14"}
{"sequence": "ATATGACA", "PBM 8-mer E-score": "0.263 ± 0.014"}
{"sequence": "CCCTCCTA", "PBM 8-mer E-score": "0.0972 ± 0.061"}
{"sequence": "CCTAATAA", "PBM 8-mer E-score": "0.166 ± 0.01"}
{"sequence": "CCCCCCGA", "PBM 8-mer E-score": "-0.154 ± 0.12"}
{"sequence": "AAATGGTG", "PBM 8-mer E-score": "-0.0479 ± 0.077"}
{"sequence": "ATTTCAAG", "PBM 8-mer E-score": "0.112 ± 0.2"}
{"sequence": "CTTGATTA", "PBM 8-mer E-score": "0.12 ± 0.025"}
{"sequence": "CTTAATGC", "PBM 8-mer E-score": "0.162 ± 0.095"}
{"sequence": "CTCGAAAG", "PBM 8-mer E-score": "-0.184 ± 0.043"}
{"sequence": "CCATGTGC", "PBM 8-mer E-score": "0.389 ± 0.0074"}
{"sequence": "TTATATAA", "PBM 8-mer E-score": "0.256 ± 0.13"}
{"sequence": "AAAGGTGA", "PBM 8-mer E-score": "0.0498 ± 0.1"}
{"sequence": "CATATTAG", "PBM 8-mer E-score": "0.15 ± 0.046"}
{"sequence": "CAAATCAA", "PBM 8-mer E-score": "0.245 ± 0.008"}
{"sequence": "CATGGTCA", "PBM 8-mer E-score": "0.291 ± 0.031"}
{"sequence": "AGCACATG", "PBM 8-mer E-score": "0.343 ± 0.004"}
{"sequence": "CTAGGTAA", "PBM 8-mer E-score": "-0.0715 ± 0.093"}
